The text below walks through data of PubChem BioAssay (NCATS).

Experiment [1] in a line: Quantitative High-Throughput drug screen in 47 multiple myeloma cell lines against the NCATS MIPE library collection: PE2_PLB cell viability assay (AID 1919869). Also: nearly all actives have a fitted effect of over 35% in size. A digest of the protocol:
(§1)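 qHTS format: cells plated (500/well), pin-dosed with MIPE 4.0 compounds, kept 48 h at 37 °C. Readout was CellTiter-Glo luminescence, median RLU.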

Experiment [2] can be described thus: Quantitative High-Throughput drug screen in 47 multiple myeloma cell lines against the NCATS MIPE library collection: RPMI8226_ATCC cell viability assay (AID 1919871). Also: nearly all actives have a fitted effect of over 30% in size. A digest of the protocol:
as §1

The nature of experiment [3]: Quantitative High-Throughput drug screen in 47 multiple myeloma cell lines against the NCATS MIPE library collection: OPM2_DSMZ cell viability assay (AID 1919872). Also: nearly all actives have a fitted effect of over 30% in size. A digest of the protocol:
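Approved and investigational drugs from MIPE 4.0 were added by pin tool to 500 cells per well. After 48 hours at 37C, ATP-based CellTiter-Glo luminescence indicated remaining viability.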

The nature of experiment [4]: Quantitative High-Throughput drug screen in 47 multiple myeloma cell lines against the NCATS MIPE library collection: KMS11_JCRBsus cell viability assay (AID 1919873). Also: nearly all actives have a fitted effect of over 50% in size. The method, boiled down: as §1
Experiment [5] in a line: Quantitative High-Throughput drug screen in 47 multiple myeloma cell lines against the NCATS MIPE library collection: KMS28BM_JCRB cell viability assay (AID 1919874). Also: nearly all actives have a fitted effect of over 35% in size. A digest of the protocol: as §1
Experiment [6] can be described thus: Quantitative High-Throughput drug screen in 47 multiple myeloma cell lines against the NCATS MIPE library collection: PCM6_Riken cell viability assay (AID 1919870). Also: nearly all actives have a fitted effect of over 30% in size. A digest of the protocol: as §1

Molecules are shown by their SMILES. Results filed as inconclusive are left out. Activity calls are given as the source filed them. Calls follow the shape of the dose curve; as a rule, active = well fitted cell-killing curve with a large enough effect; inconclusive = small, poorly fitted or top-dose-only effect, or effect the other way; inactive = no such curve, though single readings can be large or run the other way.
Potency is read from the fitted curve at half-maximal effect.

Consider `COc1cc2nccc(Oc3ccc(NC(=O)NC4CC4)c(Cl)c3)c2cc1C(N)=O`, for which the Potency was 18.7 µM (active) in experiment [1]; 20.9 µM (active) in experiment [2]; 13.2 µM (active) in experiment [3]; 20.9 µM (active) in experiment [4]; 16.6 µM (active) in experiment [5].
Take `O=C(NOC[C@H](O)CO)c1ccc(F)c(F)c1Nc1ccc(I)cc1F`: the Potency was 0.0662 µM (active) in experiment [1] and 0.0296 µM (active) in experiment [2]. Also, the Potency result in experiment [4] and in experiment [5] was “inactive” each time.
As to `NS(=O)(=O)c1cc2c(cc1Cl)NC=NS2(=O)=O`, the Potency result in experiment [1], in experiment [2], in experiment [3] and in experiment [5] was “inactive” throughout.
Consider `CCCCCCCc1ccc(CCc2cccc(O)c2C(=O)O)cc1`, for which the results for the Potency in experiment [1] and in experiment [2] were 20.9 µM (active) and 16.6 µM (active), respectively. Moreover, the Potency result in experiment [3], in experiment [4] and in experiment [5] was “inactive” each time.
As for `CCOc1cc(C(=O)Nc2ccc(Cl)c(-c3nc4ccccc4[nH]3)c2)cc(OCC)c1OCC`, the results for the Potency in experiment [1] and in experiment [2] were 8.33 µM (active) and 18.7 µM (active), respectively. Also, the Potency result in experiment [5] is “inactive”.
Consider `N#Cc1ccc(C(c2ccc(C#N)cc2)n2cncn2)cc1`, for which, in experiment [1], the Potency entry was “inactive”. Also, the Potency in experiment [2] was 5.9 µM (active); in experiment [3], 9.35 µM (active); in experiment [5], 5.9 µM (active).
`COc1ccc(CC2=NN3C([C@@H](CCc4ccccc4)[C@@H](C)O)=NC(C)C3C(=O)N2)cc1OC` (stereo partly specified): the Potency result in experiment [1], in experiment [2], in experiment [3], in experiment [4] and in experiment [5] was “inactive” each time.
On to `CNC(=O)c1ccc(N2C(=S)N(c3ccc(C#N)c(C(F)(F)F)c3)C(=O)C2(C)C)cc1F`, for which the Potency entry in experiment [1], in experiment [2], in experiment [3] and in experiment [5] was “inactive” throughout.
With `COc1ccc(CCN2CCN(CCCc3ccccc3)CC2)cc1OC`, the Potency entry in experiment [1] and in experiment [2] was “inactive” throughout. For the same molecule, the Potency in experiment [5] was 2.09 µM (active).
Take `N=c1nc(N2CCCCC2)cc(N)n1O`: the Potency in experiment [6] was 23.5 µM (active). Further, the Potency entry in experiment [2], in experiment [4] and in experiment [5] was “inactive” throughout.
Regarding `c1ccc([C@H]2CN3CCSC3=N2)cc1`, the Potency result in experiment [1], in experiment [3], in experiment [4] and in experiment [5] was “inactive” throughout.
On to `Cc1ccnc(NS(=O)(=O)c2ccc(NC(=O)Nc3ccc(S(=O)(=O)Nc4nccc(C)n4)cc3)cc2)n1`, for which, in experiment [6], the Potency is 4.69 µM (active).
Consider `Cc1cc([C@@H](C)Nc2ccccc2C(=O)O)c2nc(N3CCOCC3)cc(=O)n2c1`, for which the Potency is 9.59 µM (active) in experiment [1] and 42.9 µM (active) in experiment [3].
For `Cc1ccccc1C(C(=O)NC1CCCC1)N(C(=O)Cn1cnc2ccccc21)c1cccc(F)c1` (stereo unspecified), the Potency entry in experiment [6] and in experiment [5] was “inactive” in each case. Moreover, in experiment [2], the Potency is 3.72 µM (active).
`CNC(=O)c1ccc(C)c(-n2c(C)cc(OCc3ccc(F)cc3F)c(Br)c2=O)c1`: the Potency in experiment [6] was 14.8 µM (active). Further, the Potency entry in experiment [2], in experiment [3] and in experiment [5] was “inactive” each time.
On to `CC(C)(C)NCC(O)c1ccc(O)c(CO)c1` (stereo unspecified), for which the Potency result in experiment [6], in experiment [2] and in experiment [3] was “inactive” throughout.
For `OC[C@H](Cc1ccccc1)Nc1nc(Oc2ccc3c(c2)CCC3)nc2c1ncn2Cc1ccc(-c2ccccc2)cc1`, the Potency result in experiment [6], in experiment [2], in experiment [3] and in experiment [5] was “inactive” in each case.
For `Cc1cc(C=c2sc3nc4ccccc4n3c2=O)c(C)n1-c1ccccc1`, the Potency result in experiment [1], in experiment [4] and in experiment [5] was “inactive” each time.
`CC(=O)NC(C)c1ccc(Oc2ccc(OC(C)C)cc2)cc1` (stereo unspecified): the Potency is 16.6 µM (active) in experiment [1] and 8.33 µM (active) in experiment [3].
`NCCCC(N)(C(=O)O)C(F)F` (stereo unspecified): the Potency result in experiment [1], in experiment [3] and in experiment [5] was “inactive” each time. The Potency in experiment [4] is 18.7 µM (active).
Regarding `O=C1CCCC2=C1C(c1[nH]ncc1Cl)N=C(Nc1nc3ccccc3o1)N2` (stereo unspecified), the Potency in experiment [1] was 0.526 µM (active). Further, the Potency result in experiment [3] was “inactive”.
Take `CC(C)NCC(O)COc1ccc(COCCOC(C)C)cc1` (stereo unspecified): the Potency result in experiment [6], in experiment [2] and in experiment [3] was “inactive” each time.
As for `CN[C@@H](C)C(=O)N[C@H]1CCCC[C@H]2CC[C@@H](C(=O)N[C@@H](c3ccccc3)c3cn(CCCCc4ccc(CCCCn5cc([C@@H](NC(=O)[C@@H]6CC[C@@H]7CCCC[C@H](NC(=O)[C@H](C)NC)C(=O)N76)c6ccccc6)nn5)cc4)nn3)N2C1=O`, the Potency in experiment [1] was 18.7 µM (active). In addition, the Potency result in experiment [3] and in experiment [4] was “inactive” in each case.
`OC(CCN1CCCCC1)(c1ccccc1)C1CC2C=CC1C2` (stereo unspecified): the Potency result in experiment [1], in experiment [3] and in experiment [5] was “inactive” each time.
With `O=C(Nc1ccc(F)c(C(F)(F)F)c1)Nc1nnc(-c2ccncc2)s1`, the Potency in experiment [6] is 1.87 µM (active).
In the case of `Cc1n[nH]c(C)c1Cc1sc2c(c1C(=O)N1C[C@H](O)CO1)c(=O)n(C)c(=O)n2CC(C)C`, the Potency in experiment [1] was 0.235 µM (active); in experiment [4] it was 0.0526 µM (active). Moreover, the Potency entry in experiment [3] and in experiment [5] was “inactive” in each case.
Turning to `CCOC(=O)N[C@@H]1CC[C@@H]2[C@@H](C1)C[C@H]1C(=O)O[C@H](C)[C@H]1[C@@H]2C=Cc1ccc(-c2cccc(F)c2)cn1`, the Potency result in experiment [6] and in experiment [3] was “inactive” each time. Moreover, in experiment [2], the Potency was 18.7 µM (active).
In the case of `CS(=O)(=O)Oc1ccc2c(NC(N)=O)c(C(=O)c3ccc(Cl)cc3Cl)oc2c1`, the Potency in experiment [1] was 23.5 µM (active); in experiment [4] it was 5.26 µM (active); in experiment [5] it was 2.35 µM (active). In experiment [3], the Potency entry is “inactive”.
Consider `Clc1ccc(Nc2nnc(Cc3ccncc3)c3ccccc23)cc1`, for which the Potency in experiment [6] is 14.8 µM (active). Also, the Potency result in experiment [3] was “inactive”.
